HSD17B inh – qHTS Assay for Inhibitors of HSD17B4, hydroxysteroid (17-beta) dehydrogenase 4; AID 893, 2007; 3-hydroxyacyl-CoA dehydrogenase type-2 (Homo sapiens), Q99714; Potency, µM (doses to about 57.1 µM), for inactives: at the top dose activity change, negative = inhibition, most hits filed as inhibitors; recombinant HSD17B10, NADH fluorescence kinetic; actives 7.6% (n = 75,000);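 further: the protocol describes HADH2 (HSD17B10) and not the HSD17B4 of the title; potency means the concentration at half of the fitted maximal effect; on the % scale 0 is the no-effect control and ±100 the full control effect; nearly all actives have a fitted effect of over 70% in size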
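Enzyme plus compound, 15 min room temperature; substrate mix added (NAD+ 1 mM, beta-hydroxybutyryl-CoA 90 uM final); plates read kinetically for NADH fluorescence. HADH2 was His-tagged, E. coli-derived, 20 nM.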
AID923 – qHTS Assay for Allosteric/Competitive Inhibitors of Caspase-1: Spectroscopic Profiling in AFC Spectral Region; AID 923, 2007; actives 1.1% (n = 75,000); Potency, µM (top dose mostly 57.5 µM), for inactives: top-dose fluorescence increase, usual class: activators; compound fluorescence, AFC spectral region (405/520 nm); further: potency means the concentration at half of the fitted maximal effect; 0% is about no effect
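Compound autofluorescence profiled at 405 nm ex/520 nm em during kinetic caspase 1 run (50 nM enzyme, 5 uM Ac-WEHD-AFC, HEPES pH 7.5, 10 mM DTT). Titration up to 57 uM; baseline from regression intercept, normalized to AFC standard curve.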
4-MU autofl – qHTS Assay for Spectroscopic Profiling in 4-MU Spectral Region | compound autofluorescence, 340/450 nm, 4-MU equivalents; stronger effect = higher value | max dye-equivalent concentration, M | actives 11% (n = 59,000); in the data active means max dye-equivalent concentration above about 10 nM; inconclusive means mostly about 1.1 nM to 9.6 nM
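Intrinsic fluorescence at 340/450 nm (ex/em) was read after 15 min at room temperature in pH 8.0, 100 mM Tris. Each compound concentration expressed as 4-MU-equivalent concentration from a six-point 4-MU standard series on each plate.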
A350 fluor – qHTS Assay for Spectroscopic Profiling in A350 Spectral Region. max dye-equivalent concentration, M. Compound autofluorescence, 340/450 nm, Alexa 350 dye-equivalents; stronger effect = higher value. actives 11% (n = 59,000); in the data active means max dye-equivalent concentration above about 10 nM; inconclusive means mostly about 1.1 nM to 9.6 nM
HADH2 inh – qHTS Assay for Inhibitors of HADH2 (Hydroxyacyl-Coenzyme A Dehydrogenase, Type II) | 3-hydroxyacyl-CoA dehydrogenase type-2 (Homo sapiens), Q99714 | recombinant HADH2, NADH fluorescence, beta-hydroxybutyryl-CoA | Potency, µM (series often up to 57.1 µM), for the others: at the top dose activity change, negative = inhibition, most hits filed as inhibitors | actives 3.4% (n = 73,000); further: potency means the concentration at half of the fitted maximal effect; on the % scale 0 is the no-effect control and ±100 the full control effect; nearly all actives have a fitted effect of over 60% in size
Target sequence (Q99714 whole entry, looked up, one chain of several): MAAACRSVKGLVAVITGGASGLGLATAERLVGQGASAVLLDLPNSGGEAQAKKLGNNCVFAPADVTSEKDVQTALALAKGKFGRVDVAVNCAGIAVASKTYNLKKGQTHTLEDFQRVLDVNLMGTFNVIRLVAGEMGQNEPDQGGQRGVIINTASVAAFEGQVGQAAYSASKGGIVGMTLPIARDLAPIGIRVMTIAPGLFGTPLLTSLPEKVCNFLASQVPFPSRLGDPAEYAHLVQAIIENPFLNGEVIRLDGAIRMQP
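Activity measured as NADH fluorescence gain (360/450 nm), taken as the change between first and last reads of a 4-min kinetic run. Conditions: pH 9.0 Tris buffer, 20 nM E. coli-expressed His-tagged enzyme, 1 mM NAD+, 90 uM beta-hydroxybutyryl-CoA; 15-min compound preincubation.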
Numbers without * were called inactive; i = inactive; ? = inconclusive; · = no result given; [ ] = dose if it differs, or a comment. Sampled rows, rich in hits. Any-hit rate of the full collection: about 13%. Unless noted, the call rests on the fitted dose curve; in most records, active means well fitted curve in the direction sought with a large enough effect; inconclusive means small, poorly fitted or top-dose-only effect, or another doubt; inactive means no such curve, though single readings can be large; an effect the other way counts as inactive or inconclusive.

SMILES	HSD17B inh	AID923	4-MU autofl	A350 fluor	HADH2 inh
CCOc1ccc2[nH]c3c(N4CCN(c5ccccn5)CC4)ncnc3c2c1	32µM*	-2%	3.2e-08M*	3.9e-08M*	-20%
CCCC[C@@H]1C[C@H]1C(NC(=O)c1ccco1)c1ccc(-c2ccccc2)cc1 (some centres not stated)	-9%	1%	·	·	-4%
COC(=O)c1ccc(CSc2nnc3n(Cc4ccccc4OC)c(=O)c4ccccc4n23)o1	25µM*	-1%	i	i	?
Fc1ccc2[nH]c3c(N4CCN(C5CCCCC5)CC4)ncnc3c2c1	-28%	-2%	5.9e-08M*	4.7e-08M*	18%
O=C(COC(=O)c1ccc(Cl)c(S(=O)(=O)N2CCCC2)c1)NC1CCCC1	12%	0%	i	i	18%
CN(C)c1ccc(O)c2c1C[C@H]1C[C@H]3[C@@H](N(C)C)C(=O)C(C(N)=O)=C(O)[C@]3(O)C(=O)C1=C2O	-1%[25.6 µM]	-2%[25.7 µM]	i	i	-15%[25.6 µM]
O=C(c1ccc2c(=O)n(Cc3ccc4c(c3)OCO4)c(=S)[nH]c2c1)N1CCCCC1	14%	4%	?	1e-08M*	6%
Cn1cccc1C(=O)N1CCC2(CCCN(Cc3nccs3)C2)CC1	12%	7%	i	i	-3%
CCOc1cc(C)c(Cl)cc1S(=O)(=O)NCC1CCCO1 (configuration not stated)	4%	0%	i	i	7%
COC(=O)c1cc2ccc(OC)c(OC)c2c(=O)s1	-11%	4%	1.9e-08M*	2e-08M*	2%
CC(C)NC[C@@H](O)COc1ccc(CCOCC2CC2)cc1	-1%	1%	i	i	8%
Cc1ccc2c(c1)c(C)c(C)n2CC(O)CN1CCCCC1C (configuration not stated)	?	0%	·	·	?
COc1ccc(-c2ccc(-c3noc(C(C)C)n3)c(OC)n2)cc1	32µM*	12%	6.1e-08M*	8.1e-08M*	270%
Cc1cc(Nc2ccccc2N2CCOCC2)n2ncnc2n1	-6%	-1%	2.1e-08M*	2.8e-08M*	-8%
C=C1c2cccc(O)c2C(O)=C2C(=O)[C@@]3(O)C(O)=C(C(N)=O)C(=O)[C@@H](N(C)C)[C@@H]3[C@@H](O)[C@H]12	5µM*	4%[25.7 µM]	i	i	2µM*
COc1cccc(N2CCN(c3ncnc4c3[nH]c3ccccc34)CC2C)c1 (configuration not stated)	·	·	i	i	·
CC(C)COC(=O)Cc1c(O)c2ccccc2[nH]c1=O	32µM*	0%	·	·	?
CCCCn1c(SCC(=O)Nc2cc(C)on2)nc2ccccc2c1=O	-7%	-1%	?	?	?
CCN(c1ccccc1)c1cc(NC)[n+](C)c(C)n1	-3%	-2%	·	·	3%
O=C(CSC1=NCCN1)c1ccccc1	-7%[11.4 µM]	4%[11.5 µM]	?	?	4%[11.4 µM]
Cc1cccc(-n2ncc3c(NCc4ccccc4)ncnc32)c1	25µM*	0%	·	·	?
COc1ccc(N(C)C(=O)CCC(=O)Nc2ccc3nc(N4CCOCC4)cc(C)c3c2)c(OC)c1	25µM*	0%	5.3e-07M*	4.9e-07M*	25µM*
Cc1ccc2c(c1)c1c(n2CC(O)Cn2nc(C)c(Br)c2C)C(=O)CCC1 (configuration not stated)	?	0%	2.2e-08M*	2e-08M*	4%
COc1ccc(N(CC(=O)NC2CCCC2)C(=O)CCC(=O)Nc2cc(C)on2)c(OC)c1	7%	1%	i	i	6%
COCCNc1cc(-c2ccccc2C)ncn1	2%	0%	i	i	-18%
SMILES	HSD17B inh	AID923	4-MU autofl	A350 fluor	HADH2 inh
CC(=O)Nc1ccc(Nc2ncnc3c2cnn3-c2cccc(C)c2)cc1	26%	-1%	·	·	212%
Cc1cc(N2CCCCCC2)nc(-c2ccccc2O)n1	32µM*	4%	1.8e-08M*	2.1e-08M*	?
CC(=O)Nc1c(C(=O)O)oc2ccc(Cl)cc12	-23%	1%	i	i	7%
COc1ccc(NCc2c(O)ccc3ccccc23)cc1	?	-3%[11.5 µM]	?	1.2e-08M*	3.2µM*
CC1(C)CCC(C)(C)c2cc(C(=O)Nc3ccc(C(=O)O)cc3)ccc21	-5%	-5%	·	·	-26%
Cc1cc(C)n(-c2nc3ccccc3nc2Nc2ccc3c(c2)OCO3)n1	-1%	20%	·	·	-3%
CCOC(=O)N1CC=C2C(C#N)=C(N)C(C#N)(C#N)[C@H](c3ccc(OC(C)C)c(OCC)c3)[C@H]2C1	6%	2%	?	?	-4%
Cc1cc(Nc2ccccc2)nc(-c2ccccc2O)n1	?	2%	?	?	?
C[C@]12CC[C@H]3c4ccc(OC[C@H]5CO5)cc4CC[C@H]3[C@H]1CC[C@@H]2O	44%[11.4 µM]	-1%[11.5 µM]	·	·	8%[11.4 µM]
COC(=O)c1[nH]c2cccc(Cl)c2c1NC(=O)CN1CCN(CCO)CC1	25µM*	1%	i	?	-16%
Cc1cc(NCc2ccccc2)nc(-c2ccccc2O)n1	32µM*	12%	·	·	?
NC(=O)N1c2ccccc2CC(=O)c2ccccc21	5%	3%	1.3e-08M*	1.8e-08M*	-15%
CCc1nc(-c2ccc(-c3ccc(OC)cc3)nc2OC)no1	32µM*	7%	5.1e-08M*	5.1e-08M*	-142%
CCOc1ccccc1NC(=O)Cn1nnc(C(=O)Nc2ccc(C)cc2)c1N	-7%	-1%	i	i	5%
Cc1ccc(OCCCC(=O)Nc2ccc(N3CCOCC3)cc2)c(C)c1	-4%	-2%	i	i	17%
CN=c1oc2ccc(Cl)cc2cc1C(N)=O	25µM*	1%	?	?	8%
Cc1sc2ncnc(Sc3nnnn3-c3ccccc3)c2c1C	32µM*	-1%	2.5e-08M*	3.9e-08M*	14%
COc1ccccc1N1CCN(S(=O)(=O)c2ccc(Cl)s2)CC1	11%	1%	i	i	3%
CCOC(=O)C(C)Oc1ccc2c(C)cc(=O)oc2c1C(C)=O (configuration not stated)	·	·	i	i	·
c1ccc(CNc2ncnc3c2cnn3-c2ccccc2)cc1	?	-1%	i	i	?
CCn1c(=O)c(C(=O)NCCc2ccccc2)c(O)c2ccccc21	20µM*	0%	i	i	-5%
O=C(c1ccncc1)N1CCC[C@@]2(CCN(Cc3cc(C(F)(F)F)cc(C(F)(F)F)c3)C2)C1	3%	1%	i	i	28%
CCOC(=O)N1CC=C2C(C#N)=C(N)C(C#N)(C#N)[C@H](c3ccsc3)[C@H]2C1	159%	10%	5.2e-08M*	6.5e-08M*	26%
COc1ccc(C(=O)N2CCC3(CCN(Cc4ccccc4)CC3)CC2)cc1	-5%	5%	i	i	6%
CC(C)OCCCNc1ncnc2c1cnn2-c1ccccc1	·	·	i	i	·

Source: PubChem BioAssay
